Results: PubChem BioAssay AID485346 (Sanford-Burnham Center for Chemical Genomics, 2010)
Among all 330,000 compounds or so, about 10,000 (3%) were called active.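 The calls were made as follows: active = inhibition of at least 50% at 8 µM in the primary screen; inactive = the rest.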 The full list was thinned out, with actives kept by preference.

Biological target: Protein Mdm4 (Homo sapiens) + E3 ubiquitin-protein ligase Mdm2 (Homo sapiens) (UniProt O15151+Q00987)
Assay: inhibitors of human Mdm2-MdmX association, primary screen, cell-based, luminescence, split luciferase, SaOS-2, uHTS (AID 485346)
Conditions: SaOS-2 split-luciferase Mdm2/MdmX complementation, at 8 µM, hits give high values

Chain of Protein Mdm4 (Homo sapiens) + E3 ubiquitin-protein ligase Mdm2 (Homo sapiens) (O15151 whole entry, looked up): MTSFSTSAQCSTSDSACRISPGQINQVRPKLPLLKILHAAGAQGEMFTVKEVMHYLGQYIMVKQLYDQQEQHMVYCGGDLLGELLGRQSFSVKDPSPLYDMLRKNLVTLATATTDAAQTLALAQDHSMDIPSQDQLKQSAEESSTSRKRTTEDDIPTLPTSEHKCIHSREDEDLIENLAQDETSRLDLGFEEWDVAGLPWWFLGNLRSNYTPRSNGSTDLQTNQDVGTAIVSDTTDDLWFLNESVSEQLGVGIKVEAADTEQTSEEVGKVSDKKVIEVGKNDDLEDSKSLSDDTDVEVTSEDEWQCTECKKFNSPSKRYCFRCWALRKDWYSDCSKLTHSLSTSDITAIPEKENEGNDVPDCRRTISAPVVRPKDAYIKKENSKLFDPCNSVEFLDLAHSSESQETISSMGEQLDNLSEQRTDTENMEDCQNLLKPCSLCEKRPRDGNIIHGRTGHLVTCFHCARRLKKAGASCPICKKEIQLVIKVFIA
Chain of Protein Mdm4 (Homo sapiens) + E3 ubiquitin-protein ligase Mdm2 (Homo sapiens) (Q00987 whole entry, looked up): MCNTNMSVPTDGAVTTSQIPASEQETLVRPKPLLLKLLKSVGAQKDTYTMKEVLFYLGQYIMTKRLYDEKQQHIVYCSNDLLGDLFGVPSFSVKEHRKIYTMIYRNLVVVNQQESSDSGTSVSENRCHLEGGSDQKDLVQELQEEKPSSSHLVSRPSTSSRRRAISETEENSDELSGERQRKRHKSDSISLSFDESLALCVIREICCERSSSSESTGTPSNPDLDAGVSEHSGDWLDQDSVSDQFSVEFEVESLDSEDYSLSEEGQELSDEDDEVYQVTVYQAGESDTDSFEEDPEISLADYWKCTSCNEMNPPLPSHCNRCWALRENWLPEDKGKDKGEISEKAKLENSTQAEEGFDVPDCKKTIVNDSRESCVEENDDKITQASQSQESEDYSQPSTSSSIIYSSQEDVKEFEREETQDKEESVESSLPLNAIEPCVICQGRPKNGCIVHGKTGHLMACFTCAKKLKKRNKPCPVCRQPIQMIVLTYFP

inhibition, active:
COc1cccc(CNC(=O)c2nnn(CC(=O)Nc3cc(Cl)ccc3C)c2N)c1 77.9%
O=C(Nc1nnc(-c2ccccc2F)s1)c1ccccc1F 54.1%
O=S(=O)([N-]c1nc2ccccc2nc1-[n+]1ccc(Cc2ccccc2)cc1)c1ccc(Br)s1 71.9%
COc1ccc(-c2cc(C(F)(F)F)nc(S(C)(=O)=O)n2)cc1OC 94.6%
COc1ccc(CNC(=O)C(c2ccc(O)cc2)N(Cc2ccco2)C(=O)c2snc(C(N)=O)c2N)cc1 (stereo not drawn) 54.5%
OCCNc1nc(Nc2ccc(Cl)c(Cl)c2)nc2ccccc12 80.6%
N#Cc1c(N)nc2c3c(sc(=N)c2c1N)NC(=O)CC3c1ccccc1Cl (stereo not drawn) 68.7%
Oc1ccccc1C1=NN(c2ccccc2)C(c2ccccc2)C1 (stereo not drawn) 58.3%

inhibition, inactive:
O=c1[nH]c(CN2CCOCC2)nc2cc(Cl)ccc12 -2.08%
O=C(O)CN(Cc1ccco1)S(=O)(=O)c1ccc(F)cc1 -22%
CC(C)CCSc1ncnc2c1oc1nc3c(cc12)COC(C)(C)C3 -3.42%
O=C(CCNS(=O)(=O)c1ccc(Br)cc1)NCC1CCCO1 (stereo not drawn) -4.62%
CC(Oc1ccc(Br)cc1)C(=O)NC1CCCCCC1 (stereo not drawn) 0.219%
Cc1ccc(OCCNC(=O)CN2C(=O)NC3(CCCC3)C2=O)cc1 15.5%
O=C(COC(=O)/C(=C/c1cccs1)c1cccs1)NCc1ccccc1Cl -28%
Brc1cc(Br)c(Oc2cc(Br)c(Br)cc2Br)cc1Br 15.4%
Cc1ccc(C)c(N2CCN(C(=O)CCCn3c(=O)c4cccn4c4cccnc43)CC2)c1 1.5%
C=CCC[C@H](Cc1ccc(F)cc1)C(=O)OC[C@@H](Cc1c[nH]c2ccccc12)NC(=O)[C@H](CC=C)CC(=O)N[C@H](CO)Cc1ccccc1 38.1%
O=c1c(-c2cccc(Cl)c2)c[nH]n1-c1ccccc1 -13.8%
COc1ccc(C(=O)CCC(=O)Nc2cccnc2)c(OC)c1 9.02%
CN1CCC(N(C)S(=O)(=O)c2ccc(NC(=O)c3cccc(C#N)c3)cc2)CC1 -11.1%
C=CCNC(=S)NNc1ncnc2sc3c(c12)CC(C)(C)OC3 10.5%
COc1ccccc1C(=O)NC(=S)Nc1ccccc1N1CCCCC1 30%
COc1ccc(S(=O)(=O)N2CCCC(C(=O)Nc3ccc(NC(=O)c4ccccn4)cc3)C2)cc1 (stereo not drawn) -15.5%
CC(Oc1ccc2ccccc2c1)C(=O)NNC(=S)NC(=O)c1ccco1 (stereo not drawn) 19.6%
c1ccc2c(NCC3CCCO3)nc(-c3ccncc3)nc2c1 (stereo not drawn) -16.8%
CCCN(CCC)S(=O)(=O)c1ccc(C(=O)NNC(=O)c2cc(OC)c(OC)c(OC)c2)cc1 -7.78%
O=C(CCNC(=O)c1ccccc1)Nc1nc2ccccc2s1 -16.2%
C=CC[C@@H](Cc1ccc(F)cc1)C(=O)OC[C@H]1CCCN1C(=O)[C@H](CC=C)CC(=O)N(CCO)Cc1ccccc1 38.8%
CCOC(=O)c1c(-c2ccc(-c3ccccc3)cc2)csc1NC(=O)CCC(=O)O 9.19%
COC(=O)c1ccc(Nc2ncnc3sccc23)cc1 1.96%
Cc1ccccc1CN1C(=O)c2ccccc2Sc2ccc(C(=O)NCCCN3CCOCC3)cc21 24.3%
CCN1C(=O)N[C@@H](c2ccccc2)C(C(=O)OC)=C1C 6.41%
Cc1ccc(/C=C/C(=O)O)cc1S(=O)(=O)N1CCC(Cc2ccccc2)CC1 -1.19%
O=C(COC(=O)Cc1ccccc1F)NCCc1ccccc1 6.62%
O=C(COc1ccccc1[N+](=O)[O-])N/N=C/c1ccc[nH]1 3.97%
Cc1ccc(S(=O)(=O)N2C[C@@H]3CCCC[C@@H]3[C@@H](C)[C@H]2c2cn(Cc3ccccc3)c3ccc(F)cc23)cc1 30%
Cc1ccc(N=C2NC(=O)/C(=C/C=C/c3ccco3)S2)cc1C 7.92%
CCOc1ccc(CCNC(=O)CSc2cc(=O)n(C)c3ccc(Cl)cc23)cc1OCC 4.16%
c1ccc(CSc2ncnc3c2sc2nc(N4CCOCC4)c4c(c23)CCCC4)cc1 2.45%
CC1CC(=S)Nc2ccccc2N1Cc1ccccc1 (stereo not drawn) 18.7%
Oc1[nH]c2ccc(Br)cc2c1N=Nc1nn[nH]n1 13.6%
CC1(C)CC(=O)C=C(NCc2ccncc2)C1 27.3%
COc1ccc2sc(-c3ccc(S(C)(=O)=O)cc3)c(-c3ccc(C(N)=O)cc3)c2c1 12%
O=C(C1CC(=O)N(C2CCCC2)C1)N1CCN(c2cccc(C(F)(F)F)c2)CC1 (stereo not drawn) 4.03%
COc1ccc(NC(=O)CSCc2ccc([N+](=O)[O-])cc2)cc1OC 22.2%
CCCOc1cccc(C(=O)Nc2nnn(CCC)n2)c1 -17.9%
Cc1cc(O)cc(O)c1C(=O)Cc1cnn(-c2ccccc2)c1 -9.6%
CC(=O)Nc1ccc(/C=C/C(=O)c2ccccc2)cc1 -7.03%
Cc1ccc(C)c(N2CCN(S(=O)(=O)c3c(C)[nH]c(C)c3C(=O)N3CCCC3)CC2)c1 5.45%
CCOc1ccc(NC(=O)CSc2nncn2C)cc1 6.1%
O=C(NCCS(=O)(=O)N1CCN(c2ccc(F)cc2)CC1)c1ccc2c(c1)OCO2 7.26%
CC(=O)C1=C(C)NC2=C(C(=O)CC(C)(C)C2)C1C (stereo not drawn) 14.7%
